Results as given in PubChem BioAssay (EPA / NIEHS).
Inconclusive results are not listed. The source made the active and inactive calls. The calls were made as follows, unless noted: active = hit-call score of the fitted dose curve at least 0.9, where 1 is the maximum; inconclusive = response in the unintended direction; inactive = score below 0.9.

What was measured:
[1] = ATG_TAL_CIS: Attagene CIS-FACTORIAL HepG2 Assay for human TAL Basal Promoter (AID 2282966; active = hit-call score of the fitted dose curve at least 0.9, where 1 is the maximum; inactive = score below 0.9;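 also: background control endpoint measuring basal TAL promoter reporter mRNA not a specific factor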); conditions: HepG2 Attagene cis-factorial TAL promoter reporter; actives raise or lower the signal
Method in brief: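 Background-control endpoint: basal TAL promoter reporter transcripts in transiently transfected HepG2, measured 24 h after dosing. Read-out by RT-PCR with fluorescent primer extension and capillary electrophoresis; gain or loss of signal fitted relative to DMSO.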

[2] = ATG_TGFb_CIS: Attagene CIS-FACTORIAL HepG2 Assay for human Transforming Growth Factor (TGF) (AID 2282967; active = hit-call score of the fitted dose curve at least 0.9, where 1 is the maximum; inactive = score below 0.9); conditions: HepG2 Attagene CIS TGFb reporter, mRNA transcription; actives raise or lower the signal
Method in brief: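 Bidirectional fitting relative to DMSO gave the endpoint. Underlying data: reporter mRNA from HepG2 cells carrying transiently transfected cis-regulated reporter constructs, harvested 24 h after dosing and analyzed by RT-PCR and capillary electrophoresis.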

[3] = ATG_VDRE_CIS: Attagene CIS-FACTORIAL HepG2 Assay for human Vitamin D Receptor Element (VDRE) (AID 2282968; active = hit-call score of the fitted dose curve at least 0.9, where 1 is the maximum; inactive = score below 0.9); conditions: HepG2 VDRE cis-reporter transcription, actives raise or lower the signal
Method in brief: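 Measures endogenous factor activity through cis-element-driven reporter transcripts in transiently transfected HepG2. Cells are treated 24 h; reporter mRNA is quantified by RT-PCR and capillary electrophoresis; fitting is bidirectional.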

[4] = target: Nuclear receptor subfamily 1 group I member 3 (Homo sapiens) (UniProt Q14994); assay: ATG_CAR_TRANS: Attagene TRANS-FACTORIAL HepG2 Assay for human Constitutive Androstane Receptor (CAR) (AID 2282969); conditions: HepG2 Attagene TRANS-FACTORIAL CAR reporter;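 also: activators raise reporter mRNA above DMSO so AC50 marks induction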
Sequence of Nuclear receptor subfamily 1 group I member 3 (Homo sapiens) (Q14994 whole entry, looked up, the tested form may be a part): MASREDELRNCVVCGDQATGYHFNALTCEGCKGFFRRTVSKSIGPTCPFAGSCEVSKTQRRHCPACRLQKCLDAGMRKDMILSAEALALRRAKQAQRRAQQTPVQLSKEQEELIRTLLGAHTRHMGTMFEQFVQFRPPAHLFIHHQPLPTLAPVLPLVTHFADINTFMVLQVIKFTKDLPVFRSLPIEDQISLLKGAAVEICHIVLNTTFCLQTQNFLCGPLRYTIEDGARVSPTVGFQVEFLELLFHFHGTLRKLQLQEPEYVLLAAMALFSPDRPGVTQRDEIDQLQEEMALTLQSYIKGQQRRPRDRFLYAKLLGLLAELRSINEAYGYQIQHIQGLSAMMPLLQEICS
Method in brief: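 Signal is reporter mRNA induction relative to DMSO, measured 24 h after dosing by RT-PCR with fluorescent primer extension and capillary electrophoresis. Human HepG2 liver cells carried transiently transfected chimeric NR-Gal4/GAL4-UAS reporter constructs.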

[5] = target: X-box-binding protein 1 (Homo sapiens) (UniProt P17861); assay: ATG_Xbp1_CIS: Attagene CIS-FACTORIAL HepG2 Assay for human X-box Binding Protein 1 (XBP1) (AID 2282972; active = hit-call score of the fitted dose curve at least 0.9, where 1 is the maximum; inactive = score below 0.9); conditions: HepG2 XBP1 cis-element reporter, Attagene multiplex; actives raise or lower the signal
Sequence of X-box-binding protein 1 (Homo sapiens) (P17861 whole entry, looked up): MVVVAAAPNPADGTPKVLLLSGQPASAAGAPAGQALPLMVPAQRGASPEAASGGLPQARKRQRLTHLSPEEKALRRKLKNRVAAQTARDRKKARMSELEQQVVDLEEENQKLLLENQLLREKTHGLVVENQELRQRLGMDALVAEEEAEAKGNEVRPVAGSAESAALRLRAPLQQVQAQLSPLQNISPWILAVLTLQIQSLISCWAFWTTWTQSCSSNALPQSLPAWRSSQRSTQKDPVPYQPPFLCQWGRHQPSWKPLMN
Method in brief: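 Reporter transcripts were quantified by RT-PCR with fluorescent primer extension and capillary electrophoresis after 24 h chemical exposure. Cells: transiently transfected HepG2 carrying cis-regulated reporter constructs; data fitted bidirectionally relative to DMSO.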

[6] = ATG_M_19_TRANS: Attagene TRANS-FACTORIAL HepG2 Assay for M19 Transcription Factor (Internal Marker) (AID 2282974); conditions: HepG2 Attagene TRANS-FACTORIAL M19 internal marker reporter
Method in brief: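 Reporter mRNA induction was measured in transfected HepG2 cells 24 h after dosing. Endpoint fitted upward relative to DMSO and serves as a background control within the multiplexed TRANS panel.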

[7] = ATG_GAL4_TRANS: Attagene TRANS-FACTORIAL HepG2 Assay for GAL4 (Internal Marker) (AID 2282976); conditions: HepG2 Attagene TRANS GAL4 internal marker reporter
Method in brief: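 In transfected human HepG2 liver cells dosed 24 h, GAL4 reporter mRNA serves as a baseline marker. Detection by RT-PCR with fluorescent capillary electrophoresis, activity fitted upward relative to DMSO.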

[8] = target: Estrogen-related receptor gamma (Homo sapiens) (UniProt P62508); assay: ATG_ERRg_TRANS: Attagene TRANS-FACTORIAL HepG2 Assay for human Estrogen-Related Receptor gamma (ERRg) (AID 2282977); conditions: HepG2 Attagene TRANS reporter, ERRg transactivation;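 also: hits increase reporter signal over DMSO so potencies reflect activators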
Method in brief: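 Readout: fluorescent reporter-mRNA fragments resolved by capillary electrophoresis after RT-PCR and HpaI cut. Cells: transiently transfected HepG2 carrying GAL4-UAS reporters driven by exogenous NR-Gal4 chimeras, dosed 24 h. Activity fitted upward relative to DMSO baseline.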

[9] = target: Glucocorticoid receptor (Homo sapiens) (UniProt P04150); assay: ATG_GR_TRANS: Attagene TRANS-FACTORIAL HepG2 Assay for human Glucocorticoid Receptor (GR) (AID 2282978); conditions: HepG2 Attagene TRANS GR reporter, mRNA transcription;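 also: activators score as hits since higher reporter transcript over DMSO is fitted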
Sequence of Glucocorticoid receptor (Homo sapiens) (P04150 whole entry, looked up, the tested form may be a part): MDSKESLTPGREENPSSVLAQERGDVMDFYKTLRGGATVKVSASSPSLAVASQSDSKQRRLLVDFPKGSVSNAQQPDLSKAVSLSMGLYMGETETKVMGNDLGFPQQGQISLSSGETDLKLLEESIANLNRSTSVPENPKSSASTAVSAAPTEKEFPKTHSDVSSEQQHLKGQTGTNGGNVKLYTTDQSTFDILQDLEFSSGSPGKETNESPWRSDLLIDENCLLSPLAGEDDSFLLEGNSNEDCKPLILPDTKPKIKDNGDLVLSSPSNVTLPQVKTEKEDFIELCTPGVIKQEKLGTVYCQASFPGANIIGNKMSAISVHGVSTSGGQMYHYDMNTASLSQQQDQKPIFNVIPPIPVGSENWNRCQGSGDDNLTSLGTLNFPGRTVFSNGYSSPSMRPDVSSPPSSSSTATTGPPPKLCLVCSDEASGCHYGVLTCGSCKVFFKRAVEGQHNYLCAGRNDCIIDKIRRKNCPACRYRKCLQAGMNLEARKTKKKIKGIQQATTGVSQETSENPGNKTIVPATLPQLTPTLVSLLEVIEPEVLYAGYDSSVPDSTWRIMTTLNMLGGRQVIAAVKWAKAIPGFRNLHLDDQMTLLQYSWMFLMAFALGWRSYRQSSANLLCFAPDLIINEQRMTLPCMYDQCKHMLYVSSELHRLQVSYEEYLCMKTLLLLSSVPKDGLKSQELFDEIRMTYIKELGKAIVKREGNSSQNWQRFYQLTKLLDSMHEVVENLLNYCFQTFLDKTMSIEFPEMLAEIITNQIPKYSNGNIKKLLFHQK
Method in brief: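 Reporter transcript levels, detected by fluorescence after RT-PCR and capillary electrophoresis, served as the endpoint. HepG2 cells bearing transfected GAL4-UAS reporters responsive to NR-GAL4 chimeras were incubated with compound 24 h; DMSO defined baseline.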

[10] = target: Oxysterols receptor LXR-alpha (Homo sapiens) (UniProt Q13133); assay: ATG_LXRa_TRANS: Attagene TRANS-FACTORIAL HepG2 Assay for human Liver X Receptor alpha (LXRa) (AID 2282980); conditions: HepG2 Attagene TRANS reporter, LXRa transactivation
Sequence of Oxysterols receptor LXR-alpha (Homo sapiens) (Q13133 whole entry, looked up, the tested form may be a part): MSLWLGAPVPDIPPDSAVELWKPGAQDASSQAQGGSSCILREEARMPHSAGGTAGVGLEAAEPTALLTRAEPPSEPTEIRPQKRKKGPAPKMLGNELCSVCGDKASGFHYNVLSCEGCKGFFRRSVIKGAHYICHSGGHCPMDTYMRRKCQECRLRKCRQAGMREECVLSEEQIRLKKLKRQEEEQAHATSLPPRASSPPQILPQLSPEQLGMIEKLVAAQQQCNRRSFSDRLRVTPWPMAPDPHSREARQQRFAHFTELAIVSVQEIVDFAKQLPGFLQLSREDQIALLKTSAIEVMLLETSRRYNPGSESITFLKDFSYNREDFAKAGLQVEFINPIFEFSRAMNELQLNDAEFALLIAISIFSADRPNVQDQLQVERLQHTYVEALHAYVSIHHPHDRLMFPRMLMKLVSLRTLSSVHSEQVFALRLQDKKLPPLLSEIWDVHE
Method in brief: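 Chemical-induced reporter mRNA measured by RT-PCR with fluorescent labelling and capillary electrophoresis after 24 h dosing of transiently transfected HepG2 cells expressing exogenous NR-Gal4 chimeras; increases scored against DMSO baseline.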

[11] = target: Hepatocyte nuclear factor 4-alpha (Homo sapiens) (UniProt P41235); assay: ATG_HNF4a_TRANS: Attagene TRANS-FACTORIAL HepG2 Assay for human Hepatocyte Nuclear Factor 4 alpha (HNF4a) (AID 2282982); conditions: HepG2 HNF4a transactivation reporter, mRNA readout
Sequence of Hepatocyte nuclear factor 4-alpha (Homo sapiens) (P41235 whole entry, looked up): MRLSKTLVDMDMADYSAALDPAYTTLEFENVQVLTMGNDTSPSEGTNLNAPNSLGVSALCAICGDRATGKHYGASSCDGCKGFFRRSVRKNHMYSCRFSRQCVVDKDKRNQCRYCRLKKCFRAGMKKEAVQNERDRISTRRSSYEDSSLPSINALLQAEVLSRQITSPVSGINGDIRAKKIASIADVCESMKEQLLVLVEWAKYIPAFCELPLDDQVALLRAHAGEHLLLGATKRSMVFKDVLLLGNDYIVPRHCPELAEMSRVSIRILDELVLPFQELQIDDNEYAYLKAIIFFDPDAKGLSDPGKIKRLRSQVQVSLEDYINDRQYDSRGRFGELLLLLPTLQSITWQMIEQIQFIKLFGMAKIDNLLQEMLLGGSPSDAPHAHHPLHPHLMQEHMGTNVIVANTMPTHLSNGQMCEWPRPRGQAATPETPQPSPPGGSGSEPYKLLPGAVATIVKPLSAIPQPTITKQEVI
Method in brief: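 Multiplexed reporter assay: transfected HepG2, 24 h exposure, total RNA → oligo(dT) RT → PCR → 6-FAM extension → HpaI digest → CE fluorescence. DMSO = negative control.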

[12] = ATG_M_32_TRANS: Attagene TRANS-FACTORIAL HepG2 Assay for M32 Transcription Factor (Internal Marker) (AID 2282984); conditions: HepG2 Attagene TRANS M32 internal marker reporter
Method in brief: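 Cell-based TRANS-format assay in HepG2: exogenous chimeric GAL4 reporter units transiently expressed, compounds applied 24 h. Reporter mRNA detected by RT-PCR plus capillary electrophoresis; this readout is an internal background marker.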

[13] = target: Nuclear receptor subfamily 4 group A member 2 (Homo sapiens) (UniProt P43354); assay: ATG_NURR1_TRANS: Attagene TRANS-FACTORIAL HepG2 Assay for human Nuclear Receptor Related Protein 1 (NURR1) (AID 2282985); conditions: HepG2 Attagene TRANS reporter, mRNA readout
Sequence of Nuclear receptor subfamily 4 group A member 2 (Homo sapiens) (P43354 whole entry, looked up, the tested form may be a part): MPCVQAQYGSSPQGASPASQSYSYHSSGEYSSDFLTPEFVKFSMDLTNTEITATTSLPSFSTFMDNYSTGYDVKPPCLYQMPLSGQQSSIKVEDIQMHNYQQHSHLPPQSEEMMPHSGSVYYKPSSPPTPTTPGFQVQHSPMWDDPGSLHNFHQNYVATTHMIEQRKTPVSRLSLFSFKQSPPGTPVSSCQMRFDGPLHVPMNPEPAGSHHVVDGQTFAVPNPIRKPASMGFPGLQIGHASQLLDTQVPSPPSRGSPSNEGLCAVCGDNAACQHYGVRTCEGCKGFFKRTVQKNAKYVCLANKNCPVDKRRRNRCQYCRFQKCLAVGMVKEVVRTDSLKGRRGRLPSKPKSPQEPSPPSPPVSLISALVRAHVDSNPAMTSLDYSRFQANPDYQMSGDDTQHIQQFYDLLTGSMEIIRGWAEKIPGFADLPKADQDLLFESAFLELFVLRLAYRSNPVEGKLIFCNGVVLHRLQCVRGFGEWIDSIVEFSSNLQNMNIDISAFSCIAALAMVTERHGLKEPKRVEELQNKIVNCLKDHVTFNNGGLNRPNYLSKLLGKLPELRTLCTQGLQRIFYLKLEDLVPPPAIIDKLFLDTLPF
Method in brief: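 Measures transcriptional activation by an exogenous NR-Gal4 chimera in transfected HepG2 liver cells. After 24 h, reporter RNA is reverse-transcribed, amplified and resolved by capillary electrophoresis; DMSO defines baseline.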

[14] = target: Transcriptional activator Myb (Homo sapiens) (UniProt P10242); assay: ATG_Myb_CIS: Attagene CIS-FACTORIAL HepG2 Assay for human Myeloblastosis (Myb) Proto-Oncogene Transcription Factor (AID 2282986; active = hit-call score of the fitted dose curve at least 0.9, where 1 is the maximum; inactive = score below 0.9); conditions: HepG2 Attagene CIS-FACTORIAL Myb reporter transcription; actives raise or lower the signal
Sequence of Transcriptional activator Myb (Homo sapiens) (P10242 whole entry, looked up): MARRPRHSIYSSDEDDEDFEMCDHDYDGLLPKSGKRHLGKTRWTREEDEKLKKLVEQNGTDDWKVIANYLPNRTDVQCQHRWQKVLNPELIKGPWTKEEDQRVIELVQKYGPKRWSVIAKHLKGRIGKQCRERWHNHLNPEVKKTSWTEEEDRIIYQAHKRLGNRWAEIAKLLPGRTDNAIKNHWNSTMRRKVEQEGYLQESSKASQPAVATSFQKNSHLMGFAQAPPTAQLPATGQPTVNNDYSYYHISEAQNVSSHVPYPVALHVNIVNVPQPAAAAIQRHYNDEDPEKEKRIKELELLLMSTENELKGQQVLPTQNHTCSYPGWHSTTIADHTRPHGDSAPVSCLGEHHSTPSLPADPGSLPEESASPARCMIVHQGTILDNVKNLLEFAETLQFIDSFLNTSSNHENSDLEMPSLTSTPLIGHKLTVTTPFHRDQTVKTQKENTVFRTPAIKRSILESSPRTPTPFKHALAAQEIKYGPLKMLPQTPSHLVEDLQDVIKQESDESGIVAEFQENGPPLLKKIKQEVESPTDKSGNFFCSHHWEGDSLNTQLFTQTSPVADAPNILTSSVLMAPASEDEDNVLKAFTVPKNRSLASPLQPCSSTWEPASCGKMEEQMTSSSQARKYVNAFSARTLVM
Method in brief: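 Transiently transfected HepG2 cells, treated 24 h. Reporter mRNA quantified by RT-PCR/capillary electrophoresis; bidirectional fit relative to DMSO.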

[15] = target: Nuclear respiratory factor 1 (Homo sapiens) (UniProt Q16656); assay: ATG_NRF1_CIS: Attagene CIS-FACTORIAL HepG2 Assay for human Nuclear Respiratory Factor 1 (NRF1) Orphan Gene (AID 2282987; active = hit-call score of the fitted dose curve at least 0.9, where 1 is the maximum; inactive = score below 0.9); conditions: HepG2 NRF1 cis-element reporter, Attagene multiplex; actives raise or lower the signal
Sequence of Nuclear respiratory factor 1 (Homo sapiens) (Q16656 whole entry, looked up, the tested form may be a part): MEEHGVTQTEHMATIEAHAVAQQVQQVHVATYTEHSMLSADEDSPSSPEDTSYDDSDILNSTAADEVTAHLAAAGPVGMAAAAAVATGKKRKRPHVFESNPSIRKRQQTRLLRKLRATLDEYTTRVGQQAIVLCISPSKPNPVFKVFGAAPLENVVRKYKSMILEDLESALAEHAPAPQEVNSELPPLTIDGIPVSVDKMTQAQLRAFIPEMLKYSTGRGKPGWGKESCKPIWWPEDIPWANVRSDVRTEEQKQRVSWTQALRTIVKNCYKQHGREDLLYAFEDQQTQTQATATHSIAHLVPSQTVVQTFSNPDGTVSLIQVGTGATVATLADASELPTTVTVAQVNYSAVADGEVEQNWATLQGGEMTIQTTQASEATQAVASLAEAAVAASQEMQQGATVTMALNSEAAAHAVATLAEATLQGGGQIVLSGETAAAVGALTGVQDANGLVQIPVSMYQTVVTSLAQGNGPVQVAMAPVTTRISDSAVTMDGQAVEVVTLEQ
Method in brief: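 Cells (HepG2, transient MRTU transfection) are exposed to compound for 24 h, then RNA isolated and reporter mRNA amplified and fluorescently labelled. Fragments are separated by capillary electrophoresis; signal change is fitted bidirectionally relative to DMSO.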

[16] = ATG_M_06_TRANS: Attagene TRANS-FACTORIAL HepG2 Assay for M06 Transcription Factor (Internal Marker) (AID 2282983); conditions: HepG2 Attagene TRANS M06 internal marker reporter
Method in brief: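 Background-control reporter readout: after 24 h chemical exposure of transiently transfected HepG2 (GAL4-UAS reporter units), mRNA quantified by RT-PCR with fluorescent labeling and capillary electrophoresis. Gain-of-signal fitting against DMSO baseline.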

[17] = target: Bile acid receptor (Homo sapiens) (UniProt Q96RI1); assay: ATG_FXR_TRANS: Attagene TRANS-FACTORIAL HepG2 Assay for Farnesoid X Receptor (FXR) (AID 2282979); conditions: HepG2 Attagene TRANS FXR-GAL4 reporter transcription;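 also: hits raise reporter mRNA above DMSO so AC50 marks FXR activation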
Method in brief: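 Reporter transcripts from transfected HepG2 cells were measured 24 h after dosing, using RT-PCR with capillary electrophoresis of 6-FAM-labelled fragments. The read-out reflects activity of exogenous FXR-Gal4 chimera on GAL4-UAS units, with induction relative to DMSO.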

[18] = target: Oxysterols receptor LXR-beta (Homo sapiens) (UniProt P55055); assay: ATG_LXRb_TRANS: Attagene TRANS-FACTORIAL HepG2 Assay for human Liver X Receptor beta (LXRb) (AID 2282981); conditions: HepG2 Attagene TRANS GAL4-LXRb reporter, mRNA
Sequence of Oxysterols receptor LXR-beta (Homo sapiens) (P55055 whole entry, looked up, the tested form may be a part): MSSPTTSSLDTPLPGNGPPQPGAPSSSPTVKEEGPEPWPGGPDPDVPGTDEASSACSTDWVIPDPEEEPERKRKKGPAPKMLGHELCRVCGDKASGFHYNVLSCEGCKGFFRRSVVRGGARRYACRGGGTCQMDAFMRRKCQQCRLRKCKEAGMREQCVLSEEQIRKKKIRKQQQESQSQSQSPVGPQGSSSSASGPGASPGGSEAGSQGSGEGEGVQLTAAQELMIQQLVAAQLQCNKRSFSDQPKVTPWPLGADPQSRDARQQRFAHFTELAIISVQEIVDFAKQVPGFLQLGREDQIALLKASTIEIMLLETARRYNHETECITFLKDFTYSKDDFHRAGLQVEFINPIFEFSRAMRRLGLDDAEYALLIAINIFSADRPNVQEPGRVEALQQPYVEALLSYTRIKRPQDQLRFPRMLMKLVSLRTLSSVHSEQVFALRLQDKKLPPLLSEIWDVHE
Method in brief: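 After 24 h of chemical treatment, transfected HepG2 cells yield total RNA; reporter cDNA is PCR-amplified, FAM-labelled, HpaI-cut and run on capillary electrophoresis. Signal reflects chimeric LXRb-Gal4 activity on GAL4-UAS reporters.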

[19] = target: Steroid hormone receptor ERR1 (Homo sapiens) (UniProt P11474); assay: ATG_ERRa_TRANS: Attagene TRANS-FACTORIAL HepG2 Assay for human Estrogen-Related Receptor alpha (ERRa) (AID 2282971); conditions: HepG2 Attagene TRANS reporter, ERRa transactivation
Sequence of Steroid hormone receptor ERR1 (Homo sapiens) (P11474 whole entry, looked up, the tested form may be a part): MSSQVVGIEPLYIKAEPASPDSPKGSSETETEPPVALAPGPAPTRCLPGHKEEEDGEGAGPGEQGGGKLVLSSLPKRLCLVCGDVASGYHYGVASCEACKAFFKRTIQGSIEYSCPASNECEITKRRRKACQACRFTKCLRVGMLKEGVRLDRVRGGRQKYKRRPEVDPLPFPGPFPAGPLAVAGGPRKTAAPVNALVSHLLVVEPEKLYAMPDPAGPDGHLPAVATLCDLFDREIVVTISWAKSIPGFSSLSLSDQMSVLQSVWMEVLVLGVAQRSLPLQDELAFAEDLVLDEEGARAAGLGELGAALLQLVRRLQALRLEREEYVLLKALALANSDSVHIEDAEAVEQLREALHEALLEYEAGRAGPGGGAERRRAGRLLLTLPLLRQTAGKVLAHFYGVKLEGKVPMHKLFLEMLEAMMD
Method in brief: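 Reporter transcripts from ERRa-Gal4 chimera activity measured in transiently transfected human HepG2 cells 24 hours after dosing, using RT-PCR with 6-FAM primer extension, HpaI digestion and capillary electrophoresis; DMSO is baseline.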

[20] = target: Estrogen receptor (Homo sapiens) (UniProt P03372); assay: ATG_ERa_TRANS: Attagene TRANS-FACTORIAL HepG2 Assay for human Estrogen Receptor alpha (ERa) (AID 2282970); conditions: HepG2 Attagene TRANS ERa GAL4 reporter, mRNA
Method in brief: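 Reporter transcripts were measured 24 h after dosing by RT-PCR with fluorescent primer extension and capillary electrophoresis. The system is transiently transfected HepG2 expressing exogenous NR-Gal4 chimeras driving GAL4-UAS reporters; DMSO is the baseline.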

Cc1c(C2(c3cc(Br)c(O)c(Br)c3C)OS(=O)(=O)c3ccccc32)cc(Br)c(O)c1Br
outcome [1]: inactive | outcome [2]: inactive | AC50 [3]: 22.7 µM (active) | outcome [4]: inactive | outcome [5]: inactive | outcome [6]: inactive | outcome [7]: inactive | outcome [8]: inactive | outcome [9]: inactive | outcome [10]: inactive | outcome [11]: inactive | outcome [12]: inactive | outcome [13]: inactive | outcome [14]: inactive | outcome [15]: inactive

COc1ccc(N)c([N+](=O)[O-])c1
outcome [1]: inactive | outcome [2]: inactive | outcome [3]: inactive | outcome [4]: inactive | outcome [5]: inactive | outcome [6]: inactive | outcome [7]: inactive | outcome [9]: inactive | outcome [16]: inactive | outcome [13]: inactive | outcome [14]: inactive | outcome [15]: inactive

COC(C)(C)CC(C)=O
outcome [1]: inactive | outcome [2]: inactive | outcome [3]: inactive | outcome [4]: inactive | outcome [5]: inactive | outcome [6]: inactive | outcome [7]: inactive | outcome [9]: inactive | outcome [17]: inactive | outcome [10]: inactive | outcome [18]: inactive | outcome [11]: inactive | outcome [16]: inactive | outcome [12]: inactive | outcome [13]: inactive | outcome [14]: inactive | outcome [15]: inactive

C#CC(C)(O)CC(C)C (stereo not given)
outcome [1]: inactive | outcome [2]: inactive | outcome [3]: inactive | outcome [4]: inactive | outcome [19]: inactive | outcome [5]: inactive | outcome [6]: inactive | outcome [10]: inactive | outcome [18]: inactive | outcome [11]: inactive | outcome [12]: inactive | outcome [14]: inactive | outcome [15]: inactive

CCCCCCC(O)CCCCCCCCCCC(=O)O (stereo not given)
outcome [1]: inactive | outcome [2]: inactive | outcome [3]: inactive | outcome [4]: inactive | outcome [19]: inactive | outcome [5]: inactive | outcome [8]: inactive | outcome [9]: inactive | outcome [17]: inactive | outcome [10]: inactive | outcome [18]: inactive | outcome [16]: inactive | outcome [12]: inactive | outcome [13]: inactive | outcome [14]: inactive

CCCCC(CC)COC(C)=O (stereo not given)
outcome [1]: inactive | outcome [2]: inactive | outcome [3]: inactive | outcome [4]: inactive | outcome [19]: inactive | outcome [5]: inactive | outcome [6]: inactive | outcome [7]: inactive | outcome [11]: inactive | outcome [14]: inactive | outcome [15]: inactive

CCCC(=O)C(CC)Sc1ccoc1C (stereo not given)
outcome [1]: inactive | outcome [2]: inactive | AC50 [3]: 26.7 µM (active) | outcome [4]: inactive | AC50 [20]: 16 µM (active) | AC50 [5]: 25.8 µM (active) | outcome [18]: inactive | outcome [16]: inactive | outcome [12]: inactive | outcome [13]: inactive | outcome [14]: inactive | outcome [15]: inactive

NC1CCCCC1N (stereo not given)
outcome [1]: inactive | outcome [2]: inactive | outcome [3]: inactive | outcome [4]: inactive | outcome [19]: inactive | outcome [5]: inactive | outcome [10]: inactive | outcome [18]: inactive | outcome [16]: inactive | outcome [12]: inactive | outcome [13]: inactive | outcome [14]: inactive | outcome [15]: inactive

CCCCCCCCc1ccc(S(=O)(=O)O)cc1
outcome [1]: inactive | outcome [2]: inactive | outcome [3]: inactive | outcome [4]: inactive | outcome [5]: inactive | outcome [6]: inactive | outcome [7]: inactive | outcome [9]: inactive | outcome [17]: inactive | outcome [12]: inactive | outcome [13]: inactive | AC50 [14]: 166 µM (active) | AC50 [15]: 146 µM (active)

C=C(C)CNCC
outcome [1]: inactive | outcome [2]: inactive | outcome [3]: inactive | outcome [4]: inactive | outcome [19]: inactive | outcome [5]: inactive | outcome [7]: inactive | outcome [9]: inactive | outcome [11]: inactive | outcome [16]: inactive | outcome [12]: inactive | outcome [13]: inactive | outcome [14]: inactive | outcome [15]: inactive
